According to PubChem BioAssay (NCI):
Compounds without any hit were thinned out: in the full panel of roughly 83,000, 20% have a hit.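 Note: values are percent growth. 100 is the growth of untreated cells, values between 100 and 0 indicate rising inhibition; between -100 and 0 indicates cell death.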 Unmarked numbers belong to inactive results. Activity calls are given as the source filed them.

system: M14 melanoma; test: NCI-60 one-dose screen, 48 h (100 = growth as untreated, 0 = no growth, -100 = all killed); settings: 10 µM unless noted
Method: Growth inhibition of the M14 human tumor cell line is measured as a screen for anti-cancer activity. Cells are grown in 96 well plates and exposed to the test compound for 48 hours. Compounds are tested at a single concentration, which is 10^-5 M for most compounds. The reported endpoint is percent growth (GI% or GIPRCNT), where numbers from 0 - 100% represent growth inhibition, and numbers from -100% - 0 represent cell death. For example, a value of 40 represents 60% growth inhibition. A value of 0 means no net growth occurred over the course of the experiment. A value of -40 indicates 40% of cells at the beginning of the experiment died by the end of the experiment. A value of -100 means all cells are dead at the end of the experiment.
NCI-60 Human Tumor Cell Lines Screen was performed using the standard one-dose NCI protocol, which is described in more detail at https://dtp.cancer.gov/discovery_development/nci-60/default.htm.
Compounds with GIPRCNT values below 10 were considered active. Activity score was based on GIPRCNT using the following formula: […]
Score is 0 for GIPRCNT values of 100 or above, 50 for GIPRCNT values of 0, and 100 for GIPRCNT values of -100.

Row | SMILES | growth
1 | ClCCn1cnc2c(SCc3ccccc3)ncnc21 | 71.7%
2 | Cc1cc2oc(/C=C/c3ccccc3)cc(=O)c2c(C)c1Cl | 108%
3 | C=C1C(=O)O[C@@H]2C3C(=C(C)CC[C@@H]12)CC1O[C@]13C (stereo not given in full) | 65.5% [6.75 µM]
4 | CNC(=O)Nc1ccc(-c2ccc3ncnc(Nc4cccc(Cl)c4)c3c2)cc1 | 63.2%
5 | COc1ccc(/C=C2\CN(C(=O)C(Cl)Cl)C/C(=C\c3ccc(OC)c(OC)c3)C2=O)cc1OC | -72.6% (active)
6 | COc1ccc(-c2cn(Cc3cc4ccccc4s3)nn2)cc1OCCN1CCCCC1 | -29.4% (active)
7 | CCOC(=O)c1c(NC(=O)c2ccccc2)sc2c3c(ccc12)OCN(C)C3 | -74.2% (active)
8 | Cc1cccc(N2C(=O)/C(=C/C(Cl)=C/c3ccc([N+](=O)[O-])cc3)SC2=S)c1C | 22.5%
9 | CCOc1ncc([N+](=O)[O-])c(OCC)n1 | 112%
10 | Cn1cc(-c2csc(-c3cn(CCCN4CCOCC4)c4ccc(F)cc34)n2)c2cccnc21 | 46.2%
11 | CCN(CC)CCN1C(=O)c2c(c3c4ccccc4[nH]c3c3ccc4ccccc4c23)C1=O | -85% (active)
12 | Nc1ccc(Br)cc1C(F)(F)F | 106%
13 | CC(=O)N1N=C(c2ccc(Nc3nc(Nc4ccc(F)cc4)nc(Nc4ccc(F)cc4)n3)cc2)CC1c1ccc(N(C)C)cc1 (stereo not given) | 40.2%
14 | c1cc(OCCN2CCCCCC2)ccc1CNc1ccc2nc(CCC3CCCCC3)[nH]c2c1 | -69.9% (active)
15 | CCOC(=O)c1c(C)nc2c(c1N)C(=O)C(=O)N2Cc1ccc(OC)cc1 | 68.8%
16 | CCOC(=O)C1=C(c2ccccc2)N=C2N(c3ccccc3)N=C(C(C)=O)N2C1c1ccc(F)cc1 (stereo not given) | 101%
17 | CCN(CC)CCOc1ccc2ccc(=O)oc2c1 | 94.8%
18 | Cc1ccc2c(c1)nc(C)n2-c1ncnc2c1CC(C)c1cc(O)ccc1N2C (stereo not given) | 15%
19 | COc1ccc(OC)c(Nc2nnc(-c3cc(OC)c(OC)c(OC)c3)o2)c1 | 101%
20 | Cc1ccc(-c2csc(NC(=O)CSc3nc(N)cc(N)n3)n2)cc1 | 67.8%

Row | SMILES | growth
21 | [N-]=[N+]=NCC1OC(n2cnc3c(NC(=O)Nc4ccccc4)ncnc32)C2OC(=O)CC12 (stereo not given) | 108%
22 | COc1cc(/C=C2\C(=O)N(CCCOc3cc(O)c4c(=O)cc(-c5ccccc5)oc4c3)c3ccccc32)cc(OC)c1O | 57.1%
23 | CNC(=O)NCC1OC(n2cnc3c(NC(=O)Nc4ccccc4)ncnc32)C2OC(=O)CC12 (stereo not given) | 105%
24 | COCC(=O)Oc1cc(-c2ccc(C)cc2C)c(OC(=O)COC)c(-c2ccc(C)cc2C)c1 | 65.1%
25 | CC(C)CCC[C@@H](C)[C@H]1CC[C@H]2[C@@H]3CC=C4c5sc(Nc6cc(C(F)(F)F)cc(C(F)(F)F)c6)nc5CC[C@]4(C)[C@H]3CC[C@]12C | 98.6%
26 | COc1ccc(Nc2ncc(I)c(NCCCNC(=O)C3CCC3)n2)cc1 | 43%
27 | COC1C(O)CC(OC2CC(OC3CC(O[C@@H]4C(=O)c5c(cc6cc(OC7CC(OC8CC(O)C(O)C(C)O8)C(O)C(C)O7)c(C)c(O)c6c5O)CC4[C@H](OC)[C@@H](O)C(C)=O)OC(C)C3O)OC(C)C2O)OC1C (stereo not given in full) | -21.2% (active)
28 | CCCCn1c(NC(C)=O)c(S(=O)(=O)c2ccccc2)c2nc3ccccc3nc21 | 106%
29 | COc1ccc2[nH]cc(-c3nonc3-c3c[nH]c4ccc(Br)cc34)c2c1 | 31.8%
30 | C=CC(=O)Nc1cccc(Oc2nccc(Nc3nnc(-c4ccc(Br)cc4)s3)n2)c1 | 116%
31 | COc1ccc2c(c1)C(C)Cc1c(ncnc1-n1cnc3cc(C)ccc31)N2C (stereo not given) | 8.87% (active)
32 | CC1=Nc2cnc(Nc3ccc(N4CCCCC4)cc3)nc2Nc2ccccc21 | 71.5%
33 | CCCCCCCCCCOC(=O)c1nn(C(C)=O)c2cc(C)c(C)cc12 | 90.7%
34 | CN(C)CCC(CCN(C)C)(C(=O)O)c1ccccc1 | 99.2%
35 | COc1cc(C=C2C(=O)NC(=S)NC2=O)cc(CN2CCCC2)c1O | 109%
36 | CCCCC#Cc1c(I)n(C2OC(CO[Si](C)(C)C(C)(C)C)C3OC(C)(C)OC32)c(=O)n(C(=O)c2ccccc2)c1=O (stereo not given) | 78.6%
37 | Cc1sc2nc(NCCN)[nH]c(=O)c2c1C | 85.1%
38 | COc1cc2c(c(OC)c1OC)CCC(c1cccc(C(=O)Nc3ccc(Br)cc3)c1)O2 (stereo not given) | 70.5%
39 | COc1ccc(C2[C@@H](Cl)C(=O)N2c2cc(OC)c(OC)c(OC)c2)cc1Cl (stereo not given in full) | -4.46% (active)
40 | CC(C)n1c2ccc(Br)cc2c2c3c(c4c5ccccc5ccc4c21)C(=O)NC3=O | 92.7%
